Measured values: PubChem BioAssay (NCI)
Compounds without any hit were thinned out: in the full panel of roughly 83,000, 20% have a hit.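 Activity criterion: percent growth below 10, measured after cells in 96-well plates were exposed to a single compound concentration for 48 hours.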 Unmarked numbers belong to inactive results. Activity calls are given as the source filed them.

Columns and labels:
Test in all cases: NCI-60 one-dose screen, 48 h (100 = growth as untreated, 0 = no growth, -100 = all killed)
Details in all cases: 10 µM unless noted
SN12C renal = tested on: SN12C renal
UO-31 renal = tested on: UO-31 renal
ACHN renal = tested on: ACHN renal
CAKI-1 renal = tested on: CAKI-1 renal
A498 renal = tested on: A498 renal
CCRF-CEM leukemia = tested on: CCRF-CEM leukemia
MOLT-4 leukemia = tested on: MOLT-4 leukemia
SR leukemia = tested on: SR leukemia
RPMI-8226 leukemia = tested on: RPMI-8226 leukemia
OVCAR-8 ovarian = tested on: OVCAR-8 ovarian
OVCAR-4 ovarian = tested on: OVCAR-4 ovarian
SK-OV-3 ovarian = tested on: SK-OV-3 ovarian
IGROV1 ovarian = tested on: IGROV1 ovarian
OVCAR-3 ovarian = tested on: OVCAR-3 ovarian
HS 578T breast = tested on: HS 578T breast
NCI/ADR-RES ovarian = tested on: NCI/ADR-RES ovarian
T-47D breast = tested on: T-47D breast
TK-10 renal = tested on: TK-10 renal
OVCAR-5 ovarian = tested on: OVCAR-5 ovarian

Compound | growth (SN12C renal) [%] | growth (UO-31 renal) | growth (ACHN renal) [%] | growth (CAKI-1 renal) [%] | growth (A498 renal) [%] | growth (CCRF-CEM leukemia) | growth (MOLT-4 leukemia) | growth (SR leukemia) | growth (RPMI-8226 leukemia) | growth (OVCAR-8 ovarian) | growth (OVCAR-4 ovarian) [%] | growth (SK-OV-3 ovarian) [%] | growth (IGROV1 ovarian) [%] | growth (OVCAR-3 ovarian) | growth (HS 578T breast) | growth (NCI/ADR-RES ovarian) [%] | growth (T-47D breast) | growth (TK-10 renal) [%] | growth (OVCAR-5 ovarian) [%]
COc1ccc(-c2csc(NC(=O)c3cc(O)c(O)c(O)c3)n2)cc1 | 64.8 | 30.3% | 36 | 38.6 | 112 | 18.5% | 28% | 14.5% | 41.1% | 57.6% | 58.6 | 77.5 | 46.4 | 72.6% | 101% | 62.2 | 44.7% |  | 
O=C(NCCCO)c1cc(Cl)ccc1O | 12.9 | 48.1% | 14.6 |  | 53.2 |  | 33.2% | 26.1% |  | 17.8% |  | 40.6 | 28.1 | -14.9% (active) | 19.3% | 95.8 | 30% | 24.9 | 45
N#Cc1cccc(/C=C(/C(=O)c2ccccc2)c2ccccc2)c1 | 49.4 | 49.3% | 45 | 55.5 | 74.3 | 2.7% (active) | 4.97% (active) | 3% (active) | -4.62% (active) | 20.4% | 50.9 | 110 | 73.8 | 36.4% | 55.4% | 40.1 | 74.4% |  | 80.4
COc1cc(/C=C/C(=O)c2c(-c3ccc(F)cc3)nc3sc(C)nn23)cc(OC)c1OC | 35.9 | 21.5% | 24.6 | 15.2 | 85.2 | -9.53% (active) | 13.4% | 4.81% (active) | 0.772% (active) | 9.66% (active) | 44.1 | 15.5 | 28.7 | -16.4% (active) | 50.1% | 23.4 | -8.41% (active) |  | 18.7
C[C@]12CC[C@@H]3c4ccc(O)c([N+](=O)[O-])c4CC[C@H]3[C@@H]1CC[C@@H]2NS(=O)(=O)c1ccc(C(F)(F)F)cc1 | 17.8 | -90.1% (active) |  |  | 46.3 | 18.3% | 3.51% (active) | -8.8% (active) | 15.6% | 26.9% | 31 | 74.2 |  |  | 52.7% | 27.7 | 18.6% | 46.5 | 80.8
COc1cc(/C=C/C(=O)c2c(-c3ccc(Cl)cc3)nc3sc(C)nn23)cc(OC)c1OC | 78.3 | 51.2% | 73.8 |  | 85.5 | 32.5% | 48.3% | 26.1% | -15.6% (active) | 53.3% | 74.8 | 110 | 89.7 | 88.4% | 109% | 59.8 | 19.3% |  | 
O=C(/C(=C/c1cccc([N+](=O)[O-])c1)c1ccccc1)c1ccccc1 | 35.6 | 48.8% | 40.1 | 47.7 | 66.2 | 1.9% (active) | 4.09% (active) | 4.42% (active) | -7.27% (active) | 13% | 42.9 | 105 | 60.4 | 23.4% | 44.9% | 35.8 | 69.8% |  | 74.5
N#Cc1c2ccccc2c2n1-c1ccccc1OC(c1ccccc1)C2=O (configuration not stated) | 15.4 | 11.2% | 29 | 30.6 | 30.6 | 6.32% (active) |  | -7.43% (active) | 18.1% | 11.6% | 14.6 | 65.4 | 43 | 41.1% | 40.1% | 14 | 23.2% |  | 56.1
COc1cc(/C=C/C(=O)Nc2ccc3c(c2)/C(=C\c2cccn2C)C(=O)N3)cc(OC)c1OC | 41.2 | 28.3% | 54.9 | 52.1 | 46.8 | 31.9% | 50.8% | 16.2% | -17.8% (active) | 37% | 50.3 | 81.5 | 60.4 | 41.7% | 4.35% (active) | 84.2 | 15% |  | 99.5
